The values below come from PubChem BioAssay AID624404 (Broad Institute, 2012).

Hit rate of the full screen: of about 1,800 compounds, about 710 (39%) were called active. Another 28% or so got no clear call; they are omitted.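 How the source made its calls: active means luciferase signal rise whose fitted curve crosses a set activity limit at or below the top valid tested dose; inconclusive means flat fit with 30 to 70% rise, or poor fit; inactive means signal falling, flat within 30%, or crossing above top dose.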 Not all results are given here. Results with a measured potency or affinity are listed apart.

A short description of this experiment: luciferase activators in glycosylation-insensitive reporter cells, dose response, counter-screen for N-linked glycosylation inhibitor project, D54 LucT cells, luminescence, cherry pick (AID 624404). The settings on record: D54 LucT luciferase reporter counterscreen, 24 h; series mostly up to 19.5 µM.
Take `Cc1ccc(NC(=O)c2cc(S(=O)(=O)N(C)C)ccc2N2CCCC2)cc1F`: the molecule was classed as inactive.

Take `COc1ccc(S(=O)(=O)Nc2c(C(=O)O)[nH]c3ccc(OC)cc23)c(OC)c1`: the molecule was called inactive.

Consider `COc1cc(-c2noc(C)c2/C=C/c2ccc(OC(C)=O)cc2)cc(OC)c1OC`, for which the molecule was called inactive.

On to `COc1cc(NC(=O)c2cc(-c3ccccc3)nc3c2cnn3C(C)C)cc(OC)c1OC`, for which the outcome was inactive.

In the case of `NC(=O)c1cccc(Nc2nc(C(N)CCc3ccccc3)cs2)n1` (stereo not given), the outcome was inactive.

With `CCOC(=O)C1CCN(S(=O)(=O)Cc2ccccc2)CC1`, the outcome was inactive.

Consider `O=C1CCCC2=C1C(c1ccco1)Nc1ccc(C(=O)c3ccccc3)cc1N2` (stereo not given), for which the result was inactive.

Turning to `CCCn1c2ccccc2c2cnn(CC(=O)NC3CCCC(C)C3C)c(=O)c21` (stereo not given), the call was inactive.

With `COc1ccc(N(CC(=O)Nc2cc(Cl)ccc2OC)S(=O)(=O)c2c(C)noc2C)cc1`, the molecule was classed as inactive.

Regarding `COc1ccc(OC)c(N(CC(=O)Nc2cccnc2)S(=O)(=O)c2ccc(C)cc2)c1`, the outcome was inactive.

On to `CCOc1ccccc1NC(=O)CN(c1ccc(OC)cc1)S(=O)(=O)c1c(C)noc1C`, for which the molecule was classed as inactive.

As for `CN(C)Cc1c(O)ccc2c1O/C(=C\C=C\c1ccccc1)C2=O`, the molecule was classed as inactive.

With `O=C(CCl)N1CCCC1c1ccc2c(c1)OCCO2` (stereo not given), the outcome was inactive.

For `CC(C)C(=O)Nc1ccc(C(=O)N/N=C/c2cc(Br)cc(Br)c2O)cc1`, the molecule was classed as inactive.

As for `COc1ccc(/C=N/NC(=O)c2ccc(COc3ccccc3Cl)o2)c(OC)c1C`, the call was inactive.

For the molecule `Cc1cc2nnc(SCC(=O)NCc3cccs3)n2c2ccccc12`, the call was inactive.

Regarding `CNC(=O)c1cccc2nc3ccccc3nc12`, the molecule was called inactive.

In the case of `Cc1cc(C)c(C)c(OC(=O)c2sc(Cl)nc2C)c1`, the outcome was inactive.

As for `CCOC(=O)c1ccc(Oc2cc(C)nc(SC)n2)cc1`, the call was inactive.

With `CCOC(=O)c1ccc(N=c2sc(C(=O)OC)cc(=O)n2Cc2ccco2)cc1`, the molecule was called inactive.

`CCn1cc([N+](=O)[O-])c(C(=O)Nc2nc(-c3ccc(C)c(C)c3)c(C)s2)n1`: the call was inactive.

For the molecule `COc1cccc(Oc2ccc(C(F)(F)F)cc2NC(=O)CN2C(=O)NC3(CCCC3)C2=O)c1`, the outcome was inactive.

On to `COC(=O)c1cc(OC)c(OC)cc1NC(=S)NC(=O)c1ccco1`, for which the call was inactive.

As for `CCN(CC)CCCNc1nc2ccccc2c2nc(-c3ccncc3)nn12`, the result was inactive.

For `CN(C)CCCNc1c2c(nc3ccccc13)CCC2`, the molecule was classed as inactive.

Take `CN(C)CCOc1nc(-c2ccccc2)nc2c1oc1ccccc12`: the outcome was inactive.

Take `c1ccc(CNc2nc(NCCc3ccncc3)c3sccc3n2)cc1`: the molecule was called inactive.

With `Cc1cc(NCCCN(C)C)n2c(nc3ccccc32)c1C#N`, the result was inactive.

In the case of `O=C(CSc1ncnc2nc[nH]c12)c1ccc([N+](=O)[O-])cc1`, the molecule was classed as inactive.

In the case of `COc1cc(C(=O)OCC(=O)c2cc(C)n(C)c2C)cc(OC)c1OC`, the result was inactive.

For the molecule `COc1cc(COCC(O)CN2CCN(CCN3C(=O)c4cccc5cccc(c45)C3=O)CC2)cc(OC)c1OC` (stereo not given), the molecule was called inactive.

For the molecule `C=CCOc1ccc2nc(NC(=O)OC)[nH]c2c1`, the result was inactive.

On to `Cc1noc2ncnc(Sc3ccccc3Cl)c12`, for which the outcome was inactive.

In the case of `CCc1nn2c(N(C)CCO)cc(C)nc2c1-c1ccc(F)cc1`, the call was inactive.

With `OC1CCCN(Cc2c3ccccc3cc3ccccc23)C1` (stereo not given), the outcome was inactive.

On to `CCOC(=O)c1cnc2c(C)cc(C)cc2c1NCCCN1CCOCC1`, for which the molecule was called inactive.

Consider `CN(C)CCNC(=O)c1cccc2nc3c(ccc4ccccc43)nc12`, for which the molecule was called inactive.

`CCOC(=O)c1cc2sccc2n1CC(=O)N1CCc2ccccc21`: the molecule was classed as inactive.

Regarding `COc1cc(-c2noc(C)c2/C=C/c2ccc(N)cc2)cc(OC)c1OC`, the outcome was inactive.

Turning to `Cc1ccc(Nc2nnc(SCC(=O)Nc3ncc(S(=O)(=O)c4ccc([N+](=O)[O-])cc4)s3)s2)cc1`, the molecule was called inactive.

`CCOC(=O)c1c(C)oc2c(F)c(F)c(F)c(F)c2c1=O`: the molecule was classed as inactive.

Regarding `CNc1ccc(Br)cc(C(=O)/C=C/c2cccc(OC)c2OC)c1=O`, the molecule was called inactive.

For the molecule `CCOc1ccc2c(c1)C(=NNC(=O)c1ccncc1)c1cc(OCC)ccc1-2`, the molecule was classed as inactive.

On to `COc1ccc(C(=O)CSc2nn3c(=O)c(C(C)(C)C)nnc3s2)cc1`, for which the result was inactive.

Take `COC(=O)c1ccc2c(=O)n(Cc3ccco3)c(SCC(=O)Nc3cc(C)on3)nc2c1`: the result was inactive.

On to `CCN(CC)C(=O)CSc1nc2c(sc(=S)n2-c2ccccc2)c(=O)n1Cc1ccco1`, for which the molecule was called inactive.

Turning to `CCOC(=O)c1ccc(/C=C2/C=C(c3ccccc3)N(c3ccc(Cl)c(C(=O)O)c3)C2=O)cc1`, the outcome was inactive.

`Cc1ccc(Cl)cc1N1CCN(S(=O)(=O)c2ccc(-c3ccc(=O)[nH]n3)o2)CC1`: the outcome was inactive.

For the molecule `Cn1c(N)c(C(=O)COC(=O)c2cc(S(=O)(=O)N3CCOCC3)ccc2F)c(=O)n(C)c1=O`, the call was inactive.

For `CCCn1c(=N)n(CC(=O)c2ccc([N+](=O)[O-])cc2)c2ccccc21`, the result was inactive.
